Results taken from PMC4336329 (PLoS ONE, 2015).
Among all 310,000 compounds or so, about 2,200 (0.71%) showed an effect of 50% or more. The effect is printed as a negative number. For the sample, strong results were picked, then their nearest neighbours and some compounds at random.

target: human ether-à-go-go-related gene (hERG) potassium channel (human, UniProt Q12809); assay: primary screen, population patch clamp on CHO cells stably expressing hERG; higher = less effect of the substance
Method: Briefly, Chinese hamster ovary (CHO) cells stably expressing the hERG channel were dislodged from tissue culture flasks and dispensed into PPC plates. […] During the recording, background leak currents were estimated by a 100 ms step to -80 mV from an initial holding potential of -70 mV and subtracted from the subsequent current measurement. The campaign was conducted in two phases using slight differences in recording protocol. In the first phase, the initial voltage pulse used a 100 ms step to -30 mV from a holding potential of -70 mV, a 2 s conditioning step to +25 mV, and a 2 s test step to -30 mV. During the second phase of the screen, the potential during the conditioning step was raised to +45 mV. In both phases of the campaign, a secondary voltage pulse was applied using the same parameters as the second phase initial pulse. The initial and secondary pulses were applied in the absence of compound, and upon application of 1 μM and 10 μM test concentrations. Small molecule effects on hERG current density were quantified by […].

Sequence of human ether-à-go-go-related gene (hERG) potassium channel (Q12809 whole entry, looked up): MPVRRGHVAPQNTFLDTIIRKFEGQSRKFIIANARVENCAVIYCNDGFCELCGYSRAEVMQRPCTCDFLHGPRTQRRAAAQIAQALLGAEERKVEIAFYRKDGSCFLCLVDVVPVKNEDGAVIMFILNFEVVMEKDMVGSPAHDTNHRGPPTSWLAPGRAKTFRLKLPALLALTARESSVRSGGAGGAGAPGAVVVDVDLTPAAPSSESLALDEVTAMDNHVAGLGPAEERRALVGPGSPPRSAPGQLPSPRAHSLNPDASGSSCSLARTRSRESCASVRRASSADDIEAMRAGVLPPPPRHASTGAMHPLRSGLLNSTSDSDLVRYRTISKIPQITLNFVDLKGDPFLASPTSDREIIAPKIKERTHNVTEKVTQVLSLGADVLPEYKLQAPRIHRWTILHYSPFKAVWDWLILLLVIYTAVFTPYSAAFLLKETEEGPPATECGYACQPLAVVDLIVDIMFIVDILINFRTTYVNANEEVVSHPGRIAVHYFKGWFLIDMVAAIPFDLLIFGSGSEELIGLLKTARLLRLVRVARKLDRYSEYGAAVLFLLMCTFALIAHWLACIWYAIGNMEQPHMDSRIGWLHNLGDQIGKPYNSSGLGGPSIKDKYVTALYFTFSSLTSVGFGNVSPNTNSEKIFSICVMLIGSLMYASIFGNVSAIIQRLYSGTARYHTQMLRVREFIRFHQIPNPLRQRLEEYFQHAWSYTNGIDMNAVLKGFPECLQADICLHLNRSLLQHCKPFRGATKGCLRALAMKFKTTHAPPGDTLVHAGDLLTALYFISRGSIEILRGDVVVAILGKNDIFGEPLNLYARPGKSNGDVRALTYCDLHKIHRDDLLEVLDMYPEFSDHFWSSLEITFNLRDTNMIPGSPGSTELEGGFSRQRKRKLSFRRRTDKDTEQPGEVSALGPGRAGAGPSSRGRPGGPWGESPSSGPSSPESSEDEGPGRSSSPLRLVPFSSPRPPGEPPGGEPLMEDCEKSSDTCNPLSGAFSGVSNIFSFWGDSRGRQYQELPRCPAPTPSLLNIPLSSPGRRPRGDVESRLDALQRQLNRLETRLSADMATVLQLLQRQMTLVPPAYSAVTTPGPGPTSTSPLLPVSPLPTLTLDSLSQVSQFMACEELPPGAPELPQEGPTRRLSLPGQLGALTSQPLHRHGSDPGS

Going from `CC(=O)N(C(C)=O)S(=O)(=O)c1ccc(N=NN2CCCCC2)cc1` to `Cc1ccc(CNC(=O)CCS(=O)(=O)c2ccc3c(c2)CC(C)N3C(=O)C2CC2)cc1` (centres unmarked), the “hERG current change (%, negative = inhibition) at 1uM” value falls from 11.6% to 0.306%.

First: CCOC(=O)N1CCN(C(=O)c2ccc([N+](=O)[O-])cc2Cl)CC1
Second: O=C(O)COCC(=O)N1CCN(C2c3ccccc3-c3ccccc32)CC1
The “hERG current change (%, negative = inhibition) at 1uM” value of the first is lower: 6.8% for the first, 12.4% for the second.

Compared with `Oc1ccccc1-[n+]1c(-c2ccccc2)cc(-c2ccccc2)cc1-c1ccccc1.[O-][Cl+3]([O-])([O-])[O-]`, `Cc1ccccc1-[n+]1c(-c2ccccc2)cc(-c2ccccc2)cc1-c1ccccc1.[O-][Cl+3]([O-])([O-])[O-]` is lower in “hERG current change (%, negative = inhibition) at 1uM” value: -40.5% for the first, -55.8% for the second.

First: Cc1ccc(-c2cc(-c3ccc(C)cc3)[n+](-c3ccccc3)c(-c3ccc(C)cc3)c2)cc1.[O-][Cl+3]([O-])([O-])[O-]
Second: Cc1ccc(-c2cc(-c3ccc(C)cc3)[n+](-c3ccc(C(=O)O)cc3)c(-c3ccc(C)cc3)c2)cc1.[O-][Cl+3]([O-])([O-])[O-]
The “hERG current change (%, negative = inhibition) at 1uM” value of the first is lower: -77.3% for the first, 17.7% for the second.

First: COc1ccc(-[n+]2c(-c3ccccc3)cc(-c3ccccc3)cc2-c2ccccc2)cc1.[O-][Cl+3]([O-])([O-])[O-]
Second: Oc1ccc(-[n+]2c(-c3ccccc3)cc(-c3ccccc3)cc2-c2ccccc2)cc1.[O-][Cl+3]([O-])([O-])[O-]
The “hERG current change (%, negative = inhibition) at 1uM” value of the first is lower: -29.2% for the first, 5.58% for the second.

First: COc1ccc(-[n+]2c(-c3ccccc3)cc(-c3ccc(C)cc3)cc2-c2ccccc2)cc1.[O-][Cl+3]([O-])([O-])[O-]
Second: Cc1ccc(-c2cc(-c3ccccc3)cc(-c3ccccc3)[n+]2-c2ccc(C(=O)O)cc2)cc1.[O-][Cl+3]([O-])([O-])[O-]
The “hERG current change (%, negative = inhibition) at 1uM” value of the first is lower: -52% for the first, 7.88% for the second.

Compared with `Brc1ccc(-[n+]2c(-c3ccccc3)cc(-c3ccccc3)cc2-c2ccccc2)cc1.[O-][Cl+3]([O-])([O-])[O-]`, `Cc1ccc(-c2cc(-c3ccccc3)cc(-c3ccccc3)[n+]2-c2ccccc2)cc1.[O-][Cl+3]([O-])([O-])[O-]` is lower in “hERG current change (%, negative = inhibition) at 1uM” value: -18.7% for the first, -80.4% for the second.

Compared with `Nc1ccccc1-[n+]1c(-c2ccccc2)cc(-c2ccccc2)cc1-c1ccccc1.[O-][Cl+3]([O-])([O-])[O-]`, `[O-][Cl+3]([O-])([O-])[O-].c1ccc(-c2cc(-c3ccccc3)[n+](-c3ccccc3)c(-c3ccccc3)c2)cc1` is lower in “hERG current change (%, negative = inhibition) at 1uM” value: 0.0928% for the first, -27.7% for the second.

First: Fc1ccc(C[n+]2c(-c3ccccc3)cc(-c3ccccc3)cc2-c2ccccc2)cc1.[O-][Cl+3]([O-])([O-])[O-]
Second: Clc1ccc(C[n+]2c(-c3ccccc3)cc(-c3ccccc3)cc2-c2ccccc2)cc1.[O-][Cl+3]([O-])([O-])[O-]
The “hERG current change (%, negative = inhibition) at 1uM” value of the first is lower: -27.1% for the first, -25.5% for the second.

Going from `Cc1ccc(C[n+]2c(-c3ccc(C)cc3)cc(-c3ccc(C)cc3)cc2-c2ccc(C)cc2)cc1.[O-][Cl+3]([O-])([O-])[O-]` to `Cc1ccc(-c2sc(C)nc2CC(=O)O)cc1`, the “hERG current change (%, negative = inhibition) at 1uM” value rises from -61.7% to 7.75%.

Compared with `COc1ccc(-c2cc(N)n(S(=O)(=O)Cc3ccccc3)n2)c(OC)c1`, `COc1ccc(C(=O)CN2C3=NCCCN3c3ccccc32)cc1OC` is lower in “hERG current change (%, negative = inhibition) at 1uM” value: -4.34% for the first, -6.85% for the second.

First: COc1ccc(NC(=S)N2CCNC(=O)C2CC(=O)Nc2cccc(Cl)c2C)cc1 (centres unmarked)
Second: COc1ccc(CC(=O)NCC2CCCN(Cc3ccc(OC)cc3F)C2)cc1 (centres unmarked)
The “hERG current change (%, negative = inhibition) at 1uM” value of the first is lower: -5.98% for the first, 6.22% for the second.

First: C=C(C)C1CC=C(C)/C(=N/NC(=O)CCC(=O)Nc2ccccc2Cl)C1 (centres unmarked)
Second: CC(=O)Nc1ccc(CN2CCC(n3nccc3NC(=O)CCc3ccccc3)CC2)cc1
The “hERG current change (%, negative = inhibition) at 1uM” value of the first is lower: 6.51% for the first, 11.7% for the second.

Going from `O=C(COC(=O)c1c[nH]c2ccccc12)Nc1ccc(F)cc1` to `O=C(Nc1ccc(F)cc1)C(c1ccccc1)N1CCN(CC(=O)N2CCOCC2)CC1` (centres unmarked), the “hERG current change (%, negative = inhibition) at 1uM” value falls from -1.51% to -14.5%.

First: Cc1cc(C(=O)NN=C(Cc2ccccc2)Cc2ccccc2)c(C)o1
Second: O=C(/C=C/c1ccc(-c2ccccc2)o1)c1ccccc1
The “hERG current change (%, negative = inhibition) at 1uM” value of the first is lower: 4.29% for the first, 10.1% for the second.

Going from `O=C(Nc1cnccn1)c1ccncc1` to `O=C(NCC1CCCN(Cc2ccc3nonc3c2)C1)c1ccc(F)cc1` (centres unmarked), the “hERG current change (%, negative = inhibition) at 1uM” value falls from -8.03% to -13.9%.

First: NS(=O)(=O)c1ccc(CCNC(=O)c2ccccc2F)cc1
Second: CSc1ccc(CN2CCCC(CNC(=O)c3ccc(F)cc3)C2)cc1 (centres unmarked)
The “hERG current change (%, negative = inhibition) at 1uM” value of the first is higher: 4.79% for the first, -59% for the second.

Compared with `CCCCNC(=O)/C=C/c1cccs1`, `CCCC/C(O)=C/c1nc2ccccc2[nH]c1=O` is lower in “hERG current change (%, negative = inhibition) at 1uM” value: 24.3% for the first, 1.79% for the second.

Going from `O=C(COc1ccccc1)N(Cc1ccco1)c1ccc(O)cc1` to `O=C(CCOc1ccccc1)Nc1ccnn1C1CCN(Cc2ccc(O)cc2)CC1`, the “hERG current change (%, negative = inhibition) at 1uM” value falls from 8.59% to -3.76%.

Compared with `CCOC(=O)c1[nH]c(C)c(C(=O)NCc2ccc(Cl)cc2)c1C`, `COc1ccc(CN2CCCC(CNC(=O)c3ccc(F)cc3)C2)c(C)c1C` (centres unmarked) is lower in “hERG current change (%, negative = inhibition) at 1uM” value: -4.65% for the first, -46.2% for the second.

First: CCOc1ccc(CN2CCC(n3nccc3NC(=O)CCCc3ccccc3)CC2)cc1
Second: CCOc1cccc(CN2CCC(n3nccc3NC(=O)CCCc3ccccc3)CC2)c1
The “hERG current change (%, negative = inhibition) at 1uM” value of the first is lower: -88.8% for the first, 9.19% for the second.

Compared with `COc1ccc(CN2CCC(n3nccc3NC(=O)CCCc3ccccc3)CC2)cc1C`, `COc1cc(CN2CCC(n3nccc3NC(=O)CCCc3ccccc3)CC2)ccc1O` is higher in “hERG current change (%, negative = inhibition) at 1uM” value: -67.3% for the first, -5.54% for the second.

Compared with `COc1cccc(CN2CCC(n3nccc3NC(=O)CCCc3ccccc3)CC2)c1O`, `COc1ccccc1CN1CCC(n2nccc2NC(=O)CCCc2ccccc2)CC1` is higher in “hERG current change (%, negative = inhibition) at 1uM” value: -55.4% for the first, -42.7% for the second.

Going from `O=C(CCOc1ccccc1)Nc1ccnn1C1CCN(Cc2ccccc2)CC1` to `O=C(CCOc1ccccc1)Nc1ccnn1C1CCN(CCc2ccccc2)CC1`, the “hERG current change (%, negative = inhibition) at 1uM” value falls from 2% to -51.4%.

Going from `O=C(CCCc1ccccc1)Nc1ccnn1C1CCN(Cc2ccccc2)CC1` to `CCOc1ccccc1CN1CCC(n2nccc2NC(=O)CCCc2ccccc2)CC1`, the “hERG current change (%, negative = inhibition) at 1uM” value falls from -18.8% to -29.2%.

Going from `COc1ccc(CN2CCC(n3nccc3NC(=O)CCOc3ccccc3)CC2)cc1C` to `O=C(CCc1ccccc1)Nc1ccnn1C1CCN(Cc2ccc(OCCO)cc2)CC1`, the “hERG current change (%, negative = inhibition) at 1uM” value rises from -16.2% to -9.11%.

Going from `O=C(CCCN1C(=O)/C(=C/c2ccc3c(c2)OCO3)SC1=S)Nc1cccc(C(=O)O)c1` to `O=C(NCCc1nc2ccccc2[nH]1)/C(=C/c1ccc2c(c1)OCO2)NC(=O)c1ccccc1`, the “hERG current change (%, negative = inhibition) at 1uM” value falls from 9.71% to -14.2%.

Going from `Cn1cc(S(=O)(=O)N2CCC(C(N)=O)CC2)c(=O)n(C)c1=O` to `CSCC[C@H](NC(=O)c1ccc(Cl)c(S(=O)(=O)N2CCCC2)c1)c1nc2ccccc2[nH]1`, the “hERG current change (%, negative = inhibition) at 1uM” value falls from 11% to -1.71%.

Compared with `Cc1c(C)c2cc(Cl)c(O)c(CN(C)C)c2oc1=O`, `CN(C)/C=N/c1cc(=O)[nH]c(=O)n1CC1CC1` is higher in “hERG current change (%, negative = inhibition) at 1uM” value: 15.4% for the first, 17.1% for the second.

Going from `CC(C)Oc1ccc(CN2CCC(n3nccc3NC(=O)CCc3ccccc3)CC2)cc1` to `COc1ccc(CC(=O)NCC2CCCN(Cc3ccc(F)cc3F)C2)cc1` (centres unmarked), the “hERG current change (%, negative = inhibition) at 1uM” value rises from -86.3% to 8.71%.

Compared with `Cc1ccc(NC(=O)C(c2ccccc2)N2CCN(CC(=O)N3CCOCC3)CC2)cc1` (centres unmarked), `CCOc1ccccc1NC(=O)C(c1ccccc1)N1CCN(CC(=O)N2CCOCC2)CC1` (centres unmarked) is lower in “hERG current change (%, negative = inhibition) at 1uM” value: -8.48% for the first, -79.7% for the second.

Compared with `O=C(NCCc1nc2ccccc2[nH]1)/C(=C/c1ccc2c(c1)OCO2)NC(=O)c1ccccc1Cl`, `O=C(NCCc1nc2ccccc2[nH]1)/C(=C/c1ccc2c(c1)OCO2)NC(=O)c1ccc(Cl)cc1Cl` is lower in “hERG current change (%, negative = inhibition) at 1uM” value: -49.9% for the first, -73.9% for the second.

Compared with `CCOc1ccc(CN2CCCC(CNC(=O)c3ccc(F)cc3)C2)cc1CO` (centres unmarked), `CCOc1cc(CN2CCCC(CNC(=O)c3ccc(F)cc3)C2)ccc1OC` (centres unmarked) is higher in “hERG current change (%, negative = inhibition) at 1uM” value: -50.5% for the first, -17% for the second.

First: COc1ccc(CN2CCCC(CNC(=O)c3ccc(F)cc3)C2)c(F)c1 (centres unmarked)
Second: COc1ccc(CN2CCCC(CNC(=O)c3ccc(F)cc3)C2)cc1OC (centres unmarked)
The “hERG current change (%, negative = inhibition) at 1uM” value of the first is higher: -50.4% for the first, -54.3% for the second.

First: O=C(NCC1CCCN(Cc2cccc(OCCO)c2)C1)c1ccc(F)cc1 (centres unmarked)
Second: CSc1cccc(CN2CCCC(CNC(=O)c3ccc(F)cc3)C2)c1 (centres unmarked)
The “hERG current change (%, negative = inhibition) at 1uM” value of the first is higher: 2.83% for the first, -19.1% for the second.

Going from `COc1cc(OC)cc(C(=O)NCC2CCCN(Cc3ccc(SC)cc3)C2)c1` (centres unmarked) to `Br.COc1cccc(C(=O)CN2C3=NCCCN3c3ccccc32)c1`, the “hERG current change (%, negative = inhibition) at 1uM” value falls from -34.6% to -61.2%.

Compared with `O=C(NCc1ccco1)c1cc2n(n1)C(C(F)(F)F)CC(c1ccc(F)cc1)N2` (centres unmarked), `Br.O=C(CN1C2=NCCN2c2ccccc21)c1ccc(Br)cc1` is lower in “hERG current change (%, negative = inhibition) at 1uM” value: -4.18% for the first, -28.4% for the second.

First: Br.Cc1ccc(C)c(C(=O)CN2C3=NCCCN3c3ccccc32)c1
Second: Br.O=C(CN1C2=NCCCN2c2ccccc21)c1cccc(Br)c1
The “hERG current change (%, negative = inhibition) at 1uM” value of the first is lower: -43% for the first, -28.6% for the second.

In the case of `Br.O=C(CN1C2=NCCCN2c2ccccc21)c1ccc([N+](=O)[O-])cc1`, the “hERG current change (%, negative = inhibition) at 1uM” value is reported as -54%.
